Experimental data reported in PubChem BioAssay.
Values joined by “and” are separate entries in the source; they are usually repeats but may differ in a detail not shown here. Equal values may be shown once. Active and inactive are the calls of the source. Unless noted, no rule for the calls is given here.

Key:
[1] = system: Wnt5a (protein binding on small-molecule microarray); assay: Wnt5a binders on small-molecule microarray, primary screen, biophysical, 635/667 nm fluorescence (AID 1142); details: 635 nm fluorescence, higher = more signal;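 also: fluorescence read at 667 nm with signal to noise per printed feature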
[2] = cell viability in Huh7 cells, primary screen, cytotoxicity control for HCV replication inhibitor project, CellTiter-Glo luminescence, basal, 48 h (AID 1143); details: Huh7 HCV replicon, higher = more signal, called active from +8 up or from −8 down;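 also: Huh7 hepatoma cells carrying a hepatitis C replication reporter with no stimulus; test concentration not given here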
[3] = P. aeruginosa biofilm formation inhibitors, primary screen, PAO1 strain, BacTiter-Glo luminescence, LB-PBS (AID 1144); details: 12 h, higher = more signal
[4] = CREB reporter modulators without forskolin, primary screen, cell-based, PC12, CRE-LacZ reporter, unstimulated (AID 1145); details: no forskolin, luminescence, 4.5 h, higher = more signal, called active from +8 up or from −8 down
[5] = CREB reporter modulators under forskolin, primary screen, cell-based, PC12, CRE-LacZ reporter, forskolin-stimulated (AID 1146); details: luminescence, 4.5 h, higher = more signal, called active from +8 up or from −8 down;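 also: PC12 cells with 6xCRE LacZ reporter stimulated by forskolin 10 µM; beta-galactosidase reporter signal reflecting CREB driven transcription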
[6] = target: Streptavidin (Streptomyces avidinii) (UniProt P22629); assay: streptavidin binders on small-molecule microarray, primary screen, artefact control for SMM compound annotation, biophysical, 635/667 nm fluorescence (AID 1147); details: streptavidin binding, higher = more signal;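 also: signal reflects streptavidin binding to arrayed compounds as a control protein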
Sequence of Streptavidin (Streptomyces avidinii) (P22629 whole entry, looked up): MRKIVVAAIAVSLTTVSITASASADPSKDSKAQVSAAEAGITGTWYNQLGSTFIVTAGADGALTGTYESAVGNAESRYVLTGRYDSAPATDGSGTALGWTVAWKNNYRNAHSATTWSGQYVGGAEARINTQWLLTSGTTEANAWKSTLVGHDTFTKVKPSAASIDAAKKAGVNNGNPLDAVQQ

[7] = small-molecule binders of probe aInhba, primary screen, biochemical, small-molecule microarray, 635/667 nm fluorescence (AID 1148); details: higher = more signal;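 also: score merges 667nm spot fluorescence with signal-to-noise for antibody binding to printed compounds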
[8] = target: Torsin-1A (Homo sapiens) (UniProt O14656); assay: torsin A binders from cell lysate, primary screen, small-molecule microarray, wild-type, 635/667 nm (AID 1149); details: COS7 hTOR1A-WT lysate, 635 nm fluorescence, higher = more signal
Sequence of Torsin-1A (Homo sapiens) (O14656 whole entry, looked up): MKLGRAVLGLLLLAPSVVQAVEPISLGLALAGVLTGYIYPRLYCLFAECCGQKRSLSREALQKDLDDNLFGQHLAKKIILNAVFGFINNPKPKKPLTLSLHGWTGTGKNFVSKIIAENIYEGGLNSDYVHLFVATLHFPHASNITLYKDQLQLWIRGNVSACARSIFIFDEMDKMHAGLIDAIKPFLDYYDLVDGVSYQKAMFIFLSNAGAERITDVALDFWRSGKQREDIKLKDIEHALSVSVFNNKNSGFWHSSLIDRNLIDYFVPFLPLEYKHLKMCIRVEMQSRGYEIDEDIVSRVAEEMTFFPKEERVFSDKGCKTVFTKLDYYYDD

[9] = target: Torsin-1A (Homo sapiens) (UniProt O14656); assay: small-molecule binders of mutant TOR1A in lysate, primary screen, cell lysate, small-molecule microarray, COS7 lysate, 635/667 nm fluorescence (AID 1150); details: COS7 hTOR1A mutant lysate, 635 nm fluorescence, higher = more signal;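 also: score pools 667 nm emission and signal to noise measuring lysate protein binding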
[10] = system: Sonic hedgehog protein (Shh); assay: small-molecule binders of Shh protein, primary screen, biochemical, small-molecule microarray, 635/667 nm fluorescence (AID 1151); details: small-molecule microarray binding, 635 nm fluorescence; higher = more signal;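 also: Shh protein binding to compounds spotted on small-molecule microarray slides; score combines spot fluorescence intensity with signal-to-noise across triplicate slides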

In the case of `COCn1c2ccccc2c2nnc(C(C)=O)nc21`, the composite z-score [1] is reported as -0.122 and 0.0561, the z-score [2] is reported as -2.71 (inactive) and -2.58 (inactive) and the z-score [3] is reported as -0.843 (inactive) and -0.869 (inactive). The z-score [4] was 0.11 (inactive) and -0.0732 (inactive), the z-score [5] was 0.353 (inactive) and 0.754 (inactive) and the composite z-score [6] was -0.121 and -0.232. The composite z-score [7] was -0.274 and 0.0111, the composite z-score [8] was 0.331 and 0.417 and the composite z-score [9] was -0.302 and 0.13. For the same molecule, the composite z-score [10] was 0.479 and 0.343.
In the case of `C[N+](C)(C)CCCCNC(=O)[C@H]1C[C@H]2C(=O)N[C@@H](CCCC[N+](C)(C)C)C(=O)N2[C@H]1c1cccc(OCCO)c1`, the composite z-score [1] is reported as 0.949 and 0.646, the z-score [2] is reported as -0.0036 (inactive) and -0.177 (inactive) and the z-score [3] is reported as -0.281 (inactive) and 0.741 (inactive). For the same molecule, the z-score [4] was -0.667 (inactive) and -0.268 (inactive), the z-score [5] was -0.393 (inactive) and -0.441 (inactive) and the composite z-score [6] was -0.853 and -0.0338. The composite z-score [7] was -0.025 and 0.0631, the composite z-score [8] was -1.08 and 1.03 and the composite z-score [9] was -0.879 and 2.09. The composite z-score [10] was 2.21 and 2.31.
With `CCOC(=O)CCN1C(=O)[C@H]2[C@H]3[C@H](O)[C@H](O)CC(=NNC(=O)OCC)[C@@H]3CC[C@H]2C1=O` the composite z-score [1] was 0.201, the z-score [2] was 0.0243 (inactive) and the z-score [3] was -0.129 (inactive). For the same molecule, the z-score [4] was 0.796 (inactive), the z-score [5] was 0.261 (inactive) and the composite z-score [6] was -0.283. The composite z-score [7] was -0.0791, the composite z-score [8] was 0.274 and the composite z-score [9] was 0.608. For the same molecule, the composite z-score [10] was 0.188.
For `CCCNC(=O)OC[C@H]1O[C@H](CCON=C(C)CCN2CCc3nc(-c4ccccc4)c(-c4ccccc4)cc3C2)C=C[C@@H]1Oc1ccc(OC)cc1`, the composite z-score [1] was 0.156, the z-score [2] was -0.81 (inactive) and the z-score [3] was -0.158 (inactive). For the same molecule, the z-score [4] was 2.49 (inactive), the z-score [5] was -0.113 (inactive) and the composite z-score [6] was 0.114. For the same molecule, the composite z-score [7] was -0.152, the composite z-score [8] was 0.479 and the composite z-score [9] was 0.302. It also gave a composite z-score [10] of 0.449.
For `CO[C@H]1COC(=O)CC=C[C@@H](C)COC(=O)[C@@H](OCc2ccccc2)C=C[C@@H]1C`, the composite z-score [1] was -0.134, the z-score [2] was -0.356 (inactive) and the z-score [3] was 0.106 (inactive). The z-score [4] was 0.79 (inactive), the z-score [5] was -0.471 (inactive) and the composite z-score [6] was 0.999. The composite z-score [7] was -0.3, the composite z-score [8] was 2.35 and the composite z-score [9] was 2.28. It also gave a composite z-score [10] of 1.96.
For `C=C[C@@H](OC)[C@H](O)c1ccc(OCCO)cc1`, the composite z-score [1] was -0.825 and -0.361, the z-score [2] was 0.423 (inactive) and -2.25 (inactive) and the z-score [3] was -0.765 (inactive) and -0.622 (inactive). For the same molecule, the z-score [4] was -0.883 (inactive) and -0.184 (inactive), the z-score [5] was -0.812 (inactive) and -1.15 (inactive) and the composite z-score [6] was -0.912 and -1.1. The composite z-score [7] was -0.271 and -0.128, the composite z-score [8] was -1.95 and -1.96 and the composite z-score [9] was -2.39 and -0.212. The composite z-score [10] was 0.18 and -0.247.
For `C=CCN(CCCCC)C(=O)C1N(c2ccc(CCO)cc2)C(=O)C2C(C(=O)O)C3C=CC21O3` (stereo not given), the composite z-score [1] was -0.479 and -0.327, the z-score [2] was -0.641 (inactive) and -0.552 (inactive) and the z-score [3] was 0.839 (inactive) and 0.128 (inactive). For the same molecule, the z-score [4] was -0.48 (inactive) and -0.619 (inactive), the z-score [5] was 0.589 (inactive) and -0.601 (inactive) and the composite z-score [6] was -1.64 and -1.36. For the same molecule, the composite z-score [7] was -0.206 and 0.789, the composite z-score [8] was -1.94 and -0.448 and the composite z-score [9] was 0.101 and -1.53. For the same molecule, the composite z-score [10] was -0.568 and 2.02.
For `COC(=O)C1=C(C)N(Cc2ccccc2)C2=C3C(=O)N(C)C(=O)[C@@H]3[C@@](O)(C(=O)OC)C(=O)N2[C@@H]1c1ccccc1`, the composite z-score [1] was 0.147 and 0.126, the z-score [2] was 0.961 (inactive) and -0.294 (inactive) and the z-score [3] was -0.153 (inactive) and -0.448 (inactive). For the same molecule, the z-score [4] was 2.18 (inactive) and 0.992 (inactive), the z-score [5] was -0.152 (inactive) and -0.755 (inactive) and the composite z-score [6] was 0.378 and 0.131. The composite z-score [7] was 0.038 and 0.0173, the composite z-score [8] was 0.154 and 0.161 and the composite z-score [9] was 0.491 and 0.207. The composite z-score [10] was -0.004 and 0.436.
For `C=C[C@@H](C)[C@H](O)c1ccc(O)c2ccccc12`, the composite z-score [1] was -0.419 and -0.647, the z-score [2] was -2.11 (inactive) and 0.366 (inactive) and the z-score [3] was -0.14 (inactive) and -0.671 (inactive). The z-score [4] was 0.441 (inactive) and -0.272 (inactive), the z-score [5] was -0.349 (inactive) and 0.556 (inactive) and the composite z-score [6] was -0.984 and -0.766. For the same molecule, the composite z-score [7] was -0.224 and -0.233, the composite z-score [8] was -0.595 and -0.309 and the composite z-score [9] was -0.518 and -0.45. For the same molecule, the composite z-score [10] was 1.96 and 0.17.
With `CC(CO)N1C(=O)[C@@H]2C3C(=O)OCCC=C[C@H]3OC23C=CCN(Cn2nnc4ccccc42)C(=O)[C@@H]13` (stereo not given in full) the composite z-score [1] was -0.757 and 0.0538, the z-score [2] was -0.095 (inactive) and -0.464 (inactive) and the z-score [3] was 0.422 (inactive) and -0.131 (inactive). The z-score [4] was -0.208 (inactive) and -1.44 (inactive), the z-score [5] was -0.372 (inactive) and 0.774 (inactive) and the composite z-score [6] was -0.909 and -0.228. The composite z-score [7] was -0.0675 and -0.0405, the composite z-score [8] was -1.13 and 1.95 and the composite z-score [9] was -0.987 and 0.603. For the same molecule, the composite z-score [10] was -1.26 and 0.935.
For `O=C1[C@H]2[C@H]3[C@H](O)[C@H](O)CC(=NOCc4ccccc4)[C@H]3CC[C@H]2C(=O)N1Cc1ccccc1`, the composite z-score [1] was 0.0003, the z-score [2] was -5.42 (inactive) and the z-score [3] was -0.788 (inactive). The z-score [4] was 0.796 (inactive), the z-score [5] was 0.888 (inactive) and the composite z-score [6] was 0.725. The composite z-score [7] was -0.257, the composite z-score [8] was 0.119 and the composite z-score [9] was 0.358. It also gave a composite z-score [10] of 0.659.
In the case of `CCCNC(=O)OC[C@H]1O[C@H](CCON=C(C)CCC(=O)OC[C@H]2O[C@H](C#Cc3ccccc3)C=C[C@@H]2Oc2ccc(C)cc2)C=C[C@@H]1Oc1ccc(OC)cc1`, the composite z-score [1] is reported as -0.284, the z-score [2] is reported as -0.538 (inactive) and the z-score [3] is reported as -0.145 (inactive). For the same molecule, the z-score [4] was -0.729 (inactive), the z-score [5] was 0.872 (inactive) and the composite z-score [6] was 1.07. For the same molecule, the composite z-score [7] was -0.103, the composite z-score [8] was -0.474 and the composite z-score [9] was -0.352. The composite z-score [10] was 0.0277.
For `CC(C)OC(=O)C=C1C[C@@H](c2ccccc2)O[C@@H](c2ccccc2)O1`, the composite z-score [1] was 0.706 and 0.731, the z-score [2] was -1.4 (inactive) and -2.03 (inactive) and the z-score [3] was -0.804 (inactive) and -1.18 (inactive). For the same molecule, the z-score [4] was 0.836 (inactive) and -0.0879 (inactive), the z-score [5] was -0.127 (inactive) and 3.16 (inactive) and the composite z-score [6] was 1.35 and 1.85. The composite z-score [7] was 0.122 and 0.234, the composite z-score [8] was 1.55 and 1.19 and the composite z-score [9] was 1.57 and 1.46. The composite z-score [10] was 1.67 and 0.885.
With `C=CCN(C(=O)C1N(c2c(Cl)cccc2CO)C(=O)C2C(C(=O)O)C3C=CC21O3)c1ccc(OC)cc1` (stereo not given) the composite z-score [1] was -0.898 and -0.782, the z-score [2] was -0.443 (inactive) and -0.172 (inactive) and the z-score [3] was -0.927 (inactive) and -0.513 (inactive). For the same molecule, the z-score [4] was -0.623 (inactive) and 0.0645 (inactive), the z-score [5] was -0.297 (inactive) and -0.684 (inactive) and the composite z-score [6] was -1 and -1.55. The composite z-score [7] was -0.874 and -0.379, the composite z-score [8] was -2.69 and -1.75 and the composite z-score [9] was -1.94 and -1.61. The composite z-score [10] was -1.22 and -0.893.
In the case of `C=C[C@H](OC)[C@@H](O)c1ccc(OCCO)cc1`, the composite z-score [1] is reported as -0.181 and -0.509, the z-score [2] is reported as -0.238 (inactive) and 0.881 (inactive) and the z-score [3] is reported as -0.354 (inactive) and -1.35 (inactive). The z-score [4] was 0.833 (inactive) and -0.0533 (inactive), the z-score [5] was 0.2 (inactive) and -1.46 (inactive) and the composite z-score [6] was -1.59 and -1.75. For the same molecule, the composite z-score [7] was -0.258 and -0.244, the composite z-score [8] was -1.15 and -1.11 and the composite z-score [9] was -0.812 and -1.99. For the same molecule, the composite z-score [10] was -0.459 and -0.143.
